Screening data as filed in PubChem BioAssay.
JMJD2A Tudor inh: blocks the human JMJD2A Tudor domain; O75164; AlphaScreen JMJD2A-Tudor / H3K4me3 peptide binding; Potency, µM (highest dose often 114 µM), for inactives: top-dose activity change, negative = inhibition, most hits filed as inhibitors; hit rate 4.4% among 390,000; AID 504339; note: % is set by controls: 0 for no effect and ±100 for the full control effect; nearly all actives have a fitted effect of over 50% in size
L3MBTL1 block: inhibitors of human L3MBTL1. Q9Y468. AlphaScreen L3MBTL1–H3K9me1 peptide binding. Potency, µM (doses to about 57.1 µM), without a hit: at the top dose activity, negative = inhibition, usual class: inhibitors. hit rate 0.66% among 230,000. AID 485360; note: % is set by controls: 0 for no effect and ±100 for the full control effect; nearly all actives have a fitted effect of over 60% in size
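AlphaScreen assay: L3MBTL1 (50 nM final) was preincubated 30 min at room temperature with biotinylated H3(1-15)K9me1 peptide (75 nM final), then 30 min with library compounds; streptavidin donor and nickel chelate acceptor beads (10 ug/mL final) added, 30 min dark.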
HP1b binding inh: HP1-beta chromodomain-methylated histone interaction inhibition | Potency, µM (doses to about 114 µM), for the others: at the highest dose activity change, negative = inhibition, most hits filed as inhibitors | hit rate 0.56% among 390,000 | AID 540317 | P83916 | AlphaScreen HP1-beta / biotin-H3K9me3 peptide binding; note: nearly all actives have a fitted effect of over 70% in size
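Compound inhibition of the preformed complex between 50 nM HP1-beta and 50 nM biotinylated H3K9me3 peptide was read by AlphaScreen. Buffer was PBS pH 7.4 with 0.01% Tween-20. Incubations ran 30 min at room temperature, with 10 ug/mL donor/acceptor beads.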
Sfp inh: Sfp phosphopantetheinyl transferase inhibition; Q9F4F7; Potency, µM, for inactives: largest response in the series, negative = inhibition, actives largely listed as inhibitors; AID 1490; Biochemical Sfp PPTase activity, qHTS; hit rate 3.5% among 310,000;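 note: the enzyme is Sfp with the accession as filed and its product quenches rhodamine fluorescence; 0% = enzyme reaction without inhibitor and -100% = no enzyme wells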
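After 15 min at room temperature with compound, 15 nM Sfp received 5 uM rhodamine-CoA plus 12.5 uM BHQ-2-ybbR (50 mM Hepes pH 7.6, 10 mM MgCl2). Rate came from the fluorescence difference over 30 min, ex 525/em 598 nm.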
BAZ2B block: blocks human BAZ2B. AlphaScreen BAZ2B-H3K14Ac peptide displacement. hit rate 4.4% among 360,000. Q9UIF8. Potency, µM (doses to about 114 µM), for inactives: top-dose activity change, negative = inhibition, usual class: inhibitors; note: % is set by controls: 0 for no effect and ±100 for the full control effect; nearly all actives have a fitted effect of over 60% in size
Target sequence (Q9UIF8 whole entry, looked up): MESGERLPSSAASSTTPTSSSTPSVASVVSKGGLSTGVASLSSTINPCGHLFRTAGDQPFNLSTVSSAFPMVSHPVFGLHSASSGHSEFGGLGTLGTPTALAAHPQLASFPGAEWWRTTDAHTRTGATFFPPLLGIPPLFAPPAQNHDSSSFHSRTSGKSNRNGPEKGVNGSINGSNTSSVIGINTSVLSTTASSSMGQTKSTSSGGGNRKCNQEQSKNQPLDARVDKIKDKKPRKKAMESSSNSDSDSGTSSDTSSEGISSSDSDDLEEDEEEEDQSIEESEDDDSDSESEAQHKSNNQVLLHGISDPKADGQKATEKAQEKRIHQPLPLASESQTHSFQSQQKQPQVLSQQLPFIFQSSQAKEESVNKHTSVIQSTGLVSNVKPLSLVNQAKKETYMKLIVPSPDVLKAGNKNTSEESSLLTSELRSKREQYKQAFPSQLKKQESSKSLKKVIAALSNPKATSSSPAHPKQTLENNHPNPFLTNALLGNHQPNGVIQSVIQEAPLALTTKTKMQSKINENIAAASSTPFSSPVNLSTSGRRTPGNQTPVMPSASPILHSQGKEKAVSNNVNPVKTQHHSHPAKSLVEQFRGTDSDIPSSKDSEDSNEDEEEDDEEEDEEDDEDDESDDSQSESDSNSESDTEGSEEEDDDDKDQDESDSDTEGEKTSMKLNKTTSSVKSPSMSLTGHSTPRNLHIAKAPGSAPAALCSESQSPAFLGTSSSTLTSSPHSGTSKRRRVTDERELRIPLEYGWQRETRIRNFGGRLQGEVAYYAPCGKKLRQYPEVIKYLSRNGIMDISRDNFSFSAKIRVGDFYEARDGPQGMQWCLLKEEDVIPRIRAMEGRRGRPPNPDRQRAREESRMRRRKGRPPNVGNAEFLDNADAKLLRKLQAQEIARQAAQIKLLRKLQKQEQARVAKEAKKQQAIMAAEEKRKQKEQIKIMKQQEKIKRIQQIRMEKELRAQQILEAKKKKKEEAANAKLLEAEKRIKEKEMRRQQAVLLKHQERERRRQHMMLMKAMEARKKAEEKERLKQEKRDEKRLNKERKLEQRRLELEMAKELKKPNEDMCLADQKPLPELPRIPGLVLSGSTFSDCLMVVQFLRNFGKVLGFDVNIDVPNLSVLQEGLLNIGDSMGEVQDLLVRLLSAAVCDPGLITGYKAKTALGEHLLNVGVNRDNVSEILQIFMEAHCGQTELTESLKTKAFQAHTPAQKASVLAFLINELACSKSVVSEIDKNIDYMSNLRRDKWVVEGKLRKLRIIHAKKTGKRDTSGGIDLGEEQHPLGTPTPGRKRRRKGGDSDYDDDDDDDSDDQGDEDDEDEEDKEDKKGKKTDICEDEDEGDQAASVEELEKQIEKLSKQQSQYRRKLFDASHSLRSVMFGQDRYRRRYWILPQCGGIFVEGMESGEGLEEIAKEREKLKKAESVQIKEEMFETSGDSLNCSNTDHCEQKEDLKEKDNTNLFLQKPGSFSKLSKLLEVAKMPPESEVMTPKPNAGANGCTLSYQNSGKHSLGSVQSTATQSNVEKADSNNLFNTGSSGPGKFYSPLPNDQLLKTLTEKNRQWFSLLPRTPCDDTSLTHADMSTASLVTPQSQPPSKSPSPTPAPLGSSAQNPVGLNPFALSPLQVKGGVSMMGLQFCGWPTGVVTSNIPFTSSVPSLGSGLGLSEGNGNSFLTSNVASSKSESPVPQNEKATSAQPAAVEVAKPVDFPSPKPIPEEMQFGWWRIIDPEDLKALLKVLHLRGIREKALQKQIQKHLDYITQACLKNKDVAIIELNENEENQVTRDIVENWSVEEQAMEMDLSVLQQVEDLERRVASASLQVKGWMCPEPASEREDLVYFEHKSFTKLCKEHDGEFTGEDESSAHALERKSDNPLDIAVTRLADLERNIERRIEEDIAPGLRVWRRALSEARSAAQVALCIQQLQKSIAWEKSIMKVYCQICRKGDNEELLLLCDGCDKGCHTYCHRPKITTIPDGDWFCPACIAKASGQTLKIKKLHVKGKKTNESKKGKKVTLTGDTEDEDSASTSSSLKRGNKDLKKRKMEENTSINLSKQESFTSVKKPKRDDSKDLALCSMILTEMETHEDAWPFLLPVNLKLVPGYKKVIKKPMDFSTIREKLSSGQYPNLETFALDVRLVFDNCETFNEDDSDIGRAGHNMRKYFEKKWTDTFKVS
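BAZ2B 50 nM plus b-H3(5-23)K14Ac 50 nM, PBS pH 7.4/0.01% Tween-20, 30 min RT; compound added (max 110 uM), 30 min RT; streptavidin donor/Ni-chelate acceptor beads 10 ug/mL final, 20 min dark; AlphaScreen read.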
G9a inh: blocks human histone lysine methyltransferase G9a. Potency, µM (series often up to 102 µM), without a hit: top-dose activity, negative = inhibition, hits mostly inhibitors. AID 504332. hit rate 8.8% among 350,000. Q96KQ7. G9a H3K9 monomethylation, AlphaScreen, 2 h; note: % is set by controls: 0 for no effect and ±100 for the full control effect; nearly all actives have a fitted effect of over 75% in size
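Readings reflect AlphaScreen signal from monomethyl-H3K9 antibody detection. HMT at 20 nM; substrate b-H3K9 500 nM; cofactor SAM 20 uM; 2 h RT reaction; compounds tested as titrations in qHTS with 15 min preincubation.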
* hit, by the source's call; ? = inconclusive; . = no result shown; [ ] = remark or other dose. This is a sample that favours compounds with a hit; in the whole collection about 12% have one here. Calls come from the whole dose curve; as a rule, active = well fitted curve in the direction sought with a large enough effect; inconclusive = small, poorly fitted or top-dose-only effect, or another doubt; inactive = no such curve, though single readings can be large; an effect the other way counts as inactive or inconclusive. Potency is the fitted concentration of half-maximal effect.

SMILES | JMJD2A Tudor inh | L3MBTL1 block | HP1b binding inh | Sfp inh | BAZ2B block | G9a inh
Cc1ccc2c(c1)c1c3n2CCN(CC#N)C3CCC1 (centres undefined) | -21% | -3% | 29% | 13% | ? | 6%[59 µM]
O=C(c1ccco1)N1CCN(C(c2ccccc2Cl)c2nnnn2Cc2ccco2)CC1 (centres undefined) | -5%[11.4 µM] | 2% | -13% | 50µM* | ? | -21%[59 µM]
Cc1cc(-c2ccccc2)nc(N/N=C/c2ccc(O)cc2)n1 | -25% | -14% | 13% | . | -31% | 2%[0.501 µM]
CC(=O)OCOC(=O)CN(CC(=O)OCOC(C)=O)c1ccccc1OCCOc1ccccc1N(CC(=O)OCOC(C)=O)CC(=O)OCOC(C)=O | . | . | . | 89µM* | . | 2%[59 µM]
O=C(CSc1nc(-c2cccs2)nc2cc(=O)[nH]n12)Nc1ccccc1F | ? | -1% | 34% | . | ? | 28%[12.7 µM]
c1ccc(-c2cnc(-c3ccccn3)nn2)cc1 | 14µM* | . | 27% | . | . | .
CCCCC/C=C\C/C=C\C/C=C\C/C=C\CCCCCC(=O)NCC(=O)O | . | . | . | -1% | . | .
COc1ccc(NC(=O)CN(C)C(=O)c2cn(-c3ccccc3)nc2-c2ccc(F)cc2)cc1 | -13% | -4% | 9% | . | -3% | -17%[12.7 µM]
CCN1CCN(CCCNC(=O)c2ccc(/C=C3/Oc4ccccc4N(Cc4cccc(C)c4)C3=O)cc2)CC1 | ? | . | 30%[57 µM] | 40µM* | 4% | -6%[0.0925 µM]
Cc1ccc(OCc2cc(=O)n3cc(C)sc3n2)c(NC(=O)c2ccco2)c1 | ? | . | 24%[57 µM] | . | 6% | 6%[59 µM]
CN(CCCC(=O)Nc1ccc(OC(F)F)cc1)S(=O)(=O)c1ccc(F)cc1 | 1% | . | 22% | -3% | -7% | 45µM*
FC(F)Oc1ccc(/C=N/c2c(-c3ccc(OC(F)F)cc3)nc3n2CCS3)cc1 | 50µM* | -2% | ? | 6% | ? | ?
Cc1ccc(Cn2c(/C=C/c3ccco3)nc3ccccc32)cc1 | -1% | -13% | 11% | ? | ? | 40µM*
O=C(CN1CCCC1)Nc1ccc(F)cc1 | -10% | -3% | 26% | ? | -29% | .
CCCCN(CCCC)CC(O)COc1ccc(Br)cc1 (centres undefined) | 1.4µM* | . | ? | -22% | 32µM* | 7.9µM*
Cc1cc(-c2cccc([N+](=O)[O-])c2)nc2ccccc12 | -4% | -3% | 26% | -18% | -7% | 13µM*
Cc1nc2cc(-c3ccsc3-n3c(C)ccc3C)[nH]n2c(=O)c1Cl | ? | . | -19% | ? | 50µM* | ?
Cc1ccc(CNC(=O)Nc2cn(CC(C)C)c(=O)c3ccccc23)cc1 | -28% | . | 11% | . | 0%[57.1 µM] | ?
Cc1cc(Cl)ccc1NC(=O)CN1C(=O)NC2(CCCc3ccccc32)C1=O (centres undefined) | -16% | -2% | 16% | . | 4% | 19%[2.33 µM]
COc1ccc(NC(=O)c2ccc3c(=O)n4nc(Nc5ccccc5C)sc4nc3c2)cc1Cl | -1% | . | 20% | . | -3% | ?
CCOc1cc2c3c(c1)C1(OCCO1)C(=O)N3C(C)(C)CC2C (centres undefined) | -23% | -9% | 4% | -10% | -10% | -21%[12.7 µM]
O=C(NCC(c1ccc2c(c1)OCO2)N1CCOCC1)c1cccc(Cl)c1 (centres undefined) | -4% | . | 26%[57 µM] | . | 2% | 21%[59 µM]
CN(C(=O)CSc1nc2cc(Cl)ccc2c(=O)n1Cc1ccco1)C1CCS(=O)(=O)C1 (centres undefined) | -23% | ? | 24% | -13% | ? | -12%
Cc1ccc(NC(=O)CN(c2ccc(C)cc2)S(=O)(=O)c2cccc3nonc23)cc1 | ? | -29% | -1% | 12% | -32% | 50µM*
CC(C)n1c(SCCCc2ccccc2)nc2c1c(=O)[nH]c(=O)n2C | -2% | 10% | -10% | ? | 1% | 35µM*
SMILES | JMJD2A Tudor inh | L3MBTL1 block | HP1b binding inh | Sfp inh | BAZ2B block | G9a inh
O=Cc1ccccc1C=O | . | . | . | 11µM* | . | ?
O=[N+]([O-])c1ccccc1/C=C/CN1CCSCC1 | 13µM* | 0% | ? | -4% | 50µM* | .
CCOC(=O)/C=C1\Nc2ccccc2OC1=O | -10% | 12% | 31% | 50µM* | ? | 11%[59 µM]
COc1cc(CNc2ccccc2SC)cc(OC)c1OC | ? | . | 13% | ? | -33% | 11µM*
Cc1ccccc1NC(=O)CN1C(=O)S/C(=C\c2cccn2-c2cccc(C(=O)O)c2)C1=O | 79µM* | ? | ? | -20% | 56µM* | ?
COc1cc(NC(=O)c2cccc(Cl)c2)c(OC)cc1NC(=O)CN1CCOCC1 | ? | -5% | 15% | 4% | ? | 45µM*
COc1ccc(/C=C/C(=O)Nc2nc3n(n2)C(c2ccc(F)cc2)C=C(c2ccccc2)N3)cc1 (centres undefined) | -17% | . | 14% | . | -39% | -32%[59 µM]
O=C(CN1C(=O)NC(Cc2c[nH]c3ccccc23)C1=O)NCCc1ccccc1 (centres undefined) | -10% | . | 66% | 9% | 1% | 9%
COCCNCC(O)CON=C1c2ccccc2-c2ccccc21 (centres undefined) | -15% | -5% | 9% | 14% | -17% | -25%
Cc1cccc(C(=O)NN2S(=O)(=O)c3ccccc3S2(=O)=O)c1 | -2% | . | 91% | 50µM* | . | 7.1µM*
Cn1ccc2cc(S(=O)(=O)N3CCN(S(=O)(=O)c4c(F)cccc4F)CC3)ccc21 | -12% | . | . | . | . | .
CCn1c(SCC(=O)N2CCc3ccccc3C2)nc2sc(C)c(C)c2c1=O | -21% | -2% | 10% | -15% | -19% | ?
Cc1ccc(OCC(=O)N(Cc2cccs2)C2CCS(=O)(=O)C2)cc1 (centres undefined) | 8% | -4% | 22% | 4% | -9% | 1%
Cc1cccc(-c2cccc(-c3cc(=O)oc4cc5c(cc34)OCO5)c2)c1 | . | . | . | -5% | . | 136%
CSc1ccc(Cl)c(C(=O)N(C)CC(=O)Nc2ccc(N3CCOCC3)cc2)c1 | -28% | 4% | 25% | . | -3% | 35µM*
COc1cc2c(c(OC)c1CC=C(C)C)C[C@H](c1ccc(O)cc1O)CO2 | 56µM* | . | -31% | . | . | .
CC(C)(C)NC[C@@H](O)COc1ccccc1C1CCCC1 | . | . | . | -19% | . | 18%[21.5 µM]
Cc1cnc(=O)[nH]c1SCC(=O)Nc1cc(C(F)(F)F)ccc1Cl | 3% | . | 4% | . | -1% | 9%[59 µM]
COc1ccccc1-c1nnc(SC(C(=O)c2c[nH]c3ccccc23)c2ccccc2)n1C (centres undefined) | ? | -11% | 37% | -3% | -6% | 79µM*
